Compound activity from PubChem BioAssay.
LASV entry inh: inhibitors of Lassa virus binding or cell entry. 300,000 compounds, 1.2% hits. Potency, µM (titrated, usually from 37.9 µM), for the others: at the highest dose activity change, negative = inhibition, most hits filed as inhibitors. Lassa virus pseudotype entry inhibition, cell reporter. AID 540256; calls by dose curve; tested in HEK293 cells; note: potency is the fitted concentration of half-maximal effect; nearly all actives have a fitted effect of over 50% in size
HCMV inh: blocks human cytomegalovirus replication; HFF cells, HCMV-luciferase reporter, 72 h; stronger effect = lower value; AID 1259415; activity change, negative = inhibition, % at 57.5 µM; 410,000 compounds, 4.5% hits; in the data active = activity change below about -60%; inconclusive = no clear call, values can overlap the other calls; inactive = above about -39%
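HFF cells seeded 16 h at 37C, treated with compounds, infected with luciferase-reporter HCMV at MOI 1 PFU/cell; luciferase read at 72 h post infection, normalized to buffer-only and Salinomycin controls.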
Pf growth 48h: P. falciparum growth inhibition at 48 hours (one generation); P. falciparum luciferase growth in erythrocytes, 48 h; Potency, µM (top dose mostly 28.7 µM), for inactives: top-dose activity change, negative = inhibition, usual class: inhibitors; 310,000 compounds, 5.9% hits; AID 504832; note: potency is the fitted concentration of half-maximal effect
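In quantitative HTS format, infected erythrocytes bearing luciferase-reporter parasites were treated for a single generation at 37 C. Luminescence after adding detection reagent served as the growth measure.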
Marburg entry inh: inhibitors of Marburg virus binding or cell entry | Marburg virus pseudotyped entry inhibition, cell reporter | Potency, µM (titrated, usually from 37.8 µM), without a hit: at the top dose activity change, negative = inhibition, hits mostly inhibitors | 300,000 compounds, 1.8% hits; calls by dose curve; tested in HEK293 cells; note: potency is the fitted concentration of half-maximal effect
HCV inhibitor: blocks hepatitis C virus | Huh7.5.1 HCVcc-Cre infection, luciferase reporter, 44 h | Potency, µM (series often up to 41.8 µM), for inactives: at the top dose activity change, negative = inhibition, actives largely listed as inhibitors | 340,000 compounds, 3.4% hits; note: potency is the fitted concentration of half-maximal effect
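Infectious HCVcc-Cre (~0.5 moi) was added to cells just after compound, with cells seeded 4 h earlier at 1,000 per well. Luciferase activity after 44 h culture reported infection; substrate was incubated 15 min at room temperature before reading.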
Pf growth 96h: P. falciparum growth inhibition at 96 hour, primary screen for plastid delayed-death inhibitors; P. falciparum luciferase reporter growth, 96 h; 320,000 compounds, 6.9% hits; AID 504834; Potency, µM (series often up to 28.7 µM), without a hit: at the highest dose activity change, negative = inhibition, actives largely listed as inhibitors; note: potency is the fitted concentration of half-maximal effect
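Cell-based qHTS: luciferase-tagged P. falciparum in erythrocytes (2% hematocrit, 0.05% parasitemia final) incubated with compounds for 96 hours, 37 C, 5% CO2; luciferase detection reagent then added and luminescence measured.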
The depositor's hits bear a star; ? = inconclusive; nt = not tested or not shown; [ ] = another dose, or the depositor's remark. Shown are actives, neighbours in structure and some others; about 14% of the full set was active somewhere. Unless noted, calls come from the whole dose curve; as a rule, active = well fitted inhibition curve with a large enough effect; inconclusive = small, poorly fitted or top-dose-only effect, or another doubt; inactive = no such curve, though single readings can be large or run the other way. % is set by controls: 0 for no effect and ±100 for the full control effect.

SMILES	LASV entry inh	HCMV inh	Pf growth 48h	Marburg entry inh	HCV inhibitor	Pf growth 96h
COc1ccc(CN(CCc2ccccc2)Cc2ccccc2)cc1OC	nt	-10	8.3µM*	nt	-16%	?
COc1cccc(C2c3[nH]c4ccccc4c3C[C@H]3C(=O)N(c4ccccc4C(=O)N4CCC[C@H]4C(=O)O)C(=O)N23)c1 (stereo partly drawn)	nt	34	?	nt	2.2µM*	?
O=C(CCCN1C(=O)/C(=C\c2cccs2)SC1=S)Nc1cccnc1	-14%	-93*	-15%	-21%	7%	54%
O=C(COc1ccc(Cl)cc1)NCc1nnc(SCC(=O)c2ccccc2)o1	-17%	1	-6%	-15%[46.1 µM]	?	4.1µM*
O=C(CSc1ccccc1)NCc1ccc2c(c1)CCN2C(=O)c1ccc(F)cc1	?	4	nt	nt	nt	nt
Cc1ccc(S(=O)(=O)NCCCN2CCOCC2)cc1C	-28%	-29	-10%	-18%	-4%	nt
Cc1cccc(NC(=O)c2ccc(F)c(S(=O)(=O)N3CCN(c4ccc(F)cc4)CC3)c2)c1	?	-73*	nt	nt	nt	nt
CC1CCN(c2nnc(-c3cccs3)c3ccccc23)CC1	nt	-66*	-1%	0%	?	?
Cc1ccc(N2CC(c3nnc(Cc4ccc(F)cc4Cl)o3)CC2=O)cc1 (stereo not drawn)	15%[46.1 µM]	5	nt	0%[46.1 µM]	nt	nt
Cc1c(C(O)CN2CCN(Cc3ccc4c(c3)OCO4)CC2)c2ccccc2n1C (stereo not drawn)	?	-28	?	?	18µM*	?
C=CCN1CCc2c(cc(O)c(O)c2Br)[C@@H](c2ccccc2)C1	?	58	nt	?	?	nt
c1ccc(-c2ccncc2)cc1	nt	-22	nt	nt	-5%	nt
CCNc1nc(NC(C)C)nc(N(C#N)Cc2ccccc2)n1	8%	55	?	-4%[46.1 µM]	?	3%[5.75 µM]
CCOC(=O)N1CCN(S(=O)(=O)c2ccc(C)cc2)C1c1ccccc1 (stereo not drawn)	-9%	17	-28%	-17%[46.1 µM]	-58%	?
Cc1cccc(NC(=O)N(Cc2cc3cc(C)ccc3[nH]c2=O)CC2COCCO2)c1 (stereo not drawn)	?	3	?	?	-15%	16%
COc1ccc(C2CC(=O)n3nc(C45CC6CC(CC(C6)C4)C5)nc3S2)cc1OC (stereo not drawn)	4%	-20	1%	-20%	12%	?
CC(C)c1ccc(NC(=O)C2CCCN(S(=O)(=O)c3ccc4c(c3)C(C)(C)C(=O)N4C)C2)cc1 (stereo not drawn)	nt	?	?	nt	13µM*	?
CCc1ccc(NC(=O)COc2coc(CN3CCN(c4ccccc4)CC3)cc2=O)cc1	8%	1	5.2µM*	10%	?	?
COc1ccccc1N(CC(=O)NCc1ccco1)C(=O)CCC(=O)Nc1ccccn1	nt	-21	?	4%[46.1 µM]	18%	0%
CCNc1ccc(C(=O)OCC)cc1NC(=O)c1cccc(S(=O)(=O)N(C)c2ccccc2)c1	?	-24	?	?	8.9µM*	2.3µM*
O=C(N/N=C/C(Cl)=C\c1ccccc1)c1cccs1	?	21	?	?	-14%	3.7µM*
COc1ccc(C(=O)NC2CCCCCC2)cc1S(=O)(=O)N1CCCc2ccccc21	7.1µM*	-62*	nt	?	?	10µM*
COc1ccc([C@@H]2[C@@H]3C(=O)N(C(C)(C)C)C(=O)[C@@H]3[C@]3(CC(C)C)C(=O)N(c4ccccc4)C(=O)N23)cc1	nt	-29	?	nt	8%	?
CCC(c1nnnn1Cc1cccs1)N1CCN(C2CCCC2)CC1 (stereo not drawn)	14%	-13	7%	8%	?	?
CCOC(=O)c1[nH]c2ccc(F)cc2c1NC(=O)CN1CCc2cc(OC)c(OC)cc2C1	nt	nt	12µM*	nt	nt	?
SMILES	LASV entry inh	HCMV inh	Pf growth 48h	Marburg entry inh	HCV inhibitor	Pf growth 96h
COc1ccccc1C(=O)Nc1cc2c(cc1N1CCOCC1)n(C)c(=O)n2C	2%[46.1 µM]	16	nt	1%[46.1 µM]	nt	nt
CC(=O)Nc1cccc(-c2ccnc3c2CC(C)(C(=O)Nc2cccc(NS(C)(=O)=O)c2)O3)c1 (stereo not drawn)	nt	26	nt	nt	nt	nt
Cc1ccc(NC(=O)Cc2nn(C)c(=O)c3ccccc23)cc1F	-8%	?	-44%	?	?	?
COc1ccc(N(C)S(=O)(=O)c2cccc(C(=O)NC3CCCC3)c2)cc1	?	3	10µM*	?	?	?
Cc1ccc(S(=O)(=O)Nc2ccc3c(c2)nc2n3CCN(Cc3ccccc3)C2)cc1	?	-16	?	?	16µM*	?
COc1ccc(OCc2nc(N)nc(Nc3ccccc3OC)n2)cc1	?	?	1%	?	14µM*	8%
C=CCc1ccccc1OCC(O)CN1CCN(CCN2C(=O)c3cccc4cccc(c34)C2=O)CC1 (stereo not drawn)	?	-38	?	11µM*	14µM*	4%
Cc1cc(-c2ccccc2)nc(Oc2ccc(C(C)(C)C)cc2)c1S(C)(=O)=O	?	73	?	?	-26%	13µM*
C=CCc1c(C)nc2c(C)cccc2c1SC(=N)N	-14%	-32	?	?	-27%	15µM*
CCCCCCN1C[C@H](n2cc(C3CC3)nn2)[C@@H](O)C[C@@H]1c1ccccc1	nt	-38	nt	nt	nt	nt
Cc1ccc(-n2c3c(cc(C(=O)NCc4ccco4)c2=O)C(=O)CC(C)(C)C3)cc1	11%	-15	?	-23%	15%	0.47µM*
O=C(CCc1ccccc1)NNC(=O)CCc1ccccc1	nt	6	6%	nt	-7%	-28%
CCN(CC)CCOC(=O)c1ccc(NC(=O)CCCN2C(=O)/C(=C\c3cccs3)SC2=S)cc1	nt	17	2.3µM*	nt	10µM*	4.1µM*
Oc1ccc2ccccc2c1-c1sc(Nc2ccccc2)n[n+]1-c1ccc(F)cc1	nt	8	?	nt	-8%	?
CCOC(=O)CSc1nc(NCc2ccco2)c2ccccc2n1	?	-13	-2%	-6%	-78%	5%
COc1ccccc1-c1cccc([C@@H]2C[C@H]3[C@H](CON3C)CN2Cc2ccccc2)c1	nt	-8	nt	nt	8.9µM*	nt
COc1ccc(C)cc1NC(=S)N1CCN(c2ccccn2)CC1	11%	-20	25%	?	-5%	1µM*
COc1ccc(NC(=O)C2Cc3c(-c4cccc(F)c4)ccnc3O2)cc1OC (stereo not drawn)	nt	-76*	nt	nt	nt	nt
O=C(c1ccco1)N1N=C(c2cccs2)CC1c1ccc(F)cc1 (stereo not drawn)	0%	5	nt	-4%	?	0.83µM*
CCCCn1c(N)c(N(CC(C)C)C(=O)c2cccc(S(=O)(=O)N(C)c3ccc(C)cc3)c2)c(=O)[nH]c1=O	-7%	-9	6.6µM*	-28%	10%	?
O=C1/C(=C/c2ccccn2)SC(=S)N1Cc1ccccc1	7%	17	9%	23%	15%	2%
CCOC(=O)N1CCc2c(sc3c2c(=O)n(-c2ccc(CC)cc2)c(=O)n3Cc2cc(C)ccc2C)C1	8%[46.1 µM]	3	nt	?	nt	nt
Cc1[nH]c2ccccc2c1/C=N/Nc1nc2ccccc2[nH]1	?	-98*	?	?	?	3%
